# Experimental data taken from PubChem BioAssay (EPA / NIEHS).
# Activity calls are given as the source filed them. How the source made its calls: active means hit-call score of the fitted dose curve at least 0.9, where 1 is the maximum; inactive means score below 0.9.
# Experiment: ATG_Sox_CIS: Attagene CIS-FACTORIAL HepG2 Assay for human SRY-box transcription factor (SOX) (AID 2282960)
# Conditions: HepG2 Attagene cis-factorial SOX reporter, mRNA; actives raise or lower the signal
# Summary of the method: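 Read-out: fluorescent RT-PCR products of SOX1-linked reporter transcripts resolved by capillary electrophoresis, fitted bidirectionally against DMSO. Transiently transfected HepG2 cells, 24 h after chemical exposure, endogenous transcription factor activity.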
SMILES,outcome,AC50
N#Cc1cc([N+](=O)[O-])ccc1N,inactive,
COP(=O)(O)OC,inactive,
CCOS(=O)(=O)OCC,inactive,
Nc1cc2c3c(c1)C(c1ccccc1)=N[C@@H](NC(=O)c1cccnc1)C(=O)N3CC2,inactive,
Oc1ccc(I)cc1,inactive,
C/C(=N\NC(=O)Nc1cc(F)cc(F)c1)c1ncccc1C(=O)O,inactive,
CCOP(=S)(OCC)SCSCC,inactive,
OCC(F)(F)OC(F)(F)C(F)(F)OC(F)(F)C(F)(F)OC(F)(F)CO,inactive,
[N-]=[N+]=[N-],inactive,
O=S1(=O)OCC2C(CO1)C1(Cl)C(Cl)=C(Cl)C2(Cl)C1(Cl)Cl (stereo not given),inactive,
Oc1ccccc1Br,inactive,
FC(F)(F)C(F)(C(F)(F)F)C(F)(F)C(F)(F)CC1CO1 (stereo not given),inactive,
C=CC(=O)OCC(CC)(COC(=O)C=C)COC(=O)C=C,inactive,
CC1(C)CN=C(NN=C(/C=C/c2ccc(C(F)(F)F)cc2)/C=C/c2ccc(C(F)(F)F)cc2)NC1,,15.4 µM (active)
CCOP(=S)(OCC)SCn1nnc2ccccc2c1=O,inactive,
O=C(O)C=CC(F)(C(F)(F)F)C(F)(F)F,inactive,
O=C(O)C(F)(OC(F)(F)C(F)(F)C(F)(F)F)C(F)(F)F (stereo not given),inactive,
OCC1CO1 (stereo not given),inactive,
Nc1ccc(Cl)cc1,inactive,
CNC(=O)Oc1ccc(N(C)C)c(C)c1,inactive,
Nc1ccc(Sc2ccc(N)cc2)cc1,inactive,
c1ccc2c(c1)sc1ccccc12,inactive,
CC(O)C#N (stereo not given),inactive,
OCC(F)(F)OC(F)(F)C(F)(F)OC(F)(F)CO,inactive,
CC(O)C(F)(F)C(F)(F)F (stereo not given),inactive,
